# Assay outcomes as filed in PubChem BioAssay.
# The sample as a whole holds a higher share of hits than the screen did.
# mcGAS MS inh = inhibitors of Mus musculus cyclic GMP-AMP synthase, initial high-throughput assay, cell-free, RapidFire MS; recombinant mouse cGAS, cGAMP by RapidFire MS; Q8C6L5; 0.18% of 130,000 active; inhibition, % at 12.5 µM;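 active = inhibition of cGAS enzyme activity at or above 60%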;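 also: enzyme stimulated by 45 bp dsDNA with ATP and GTP substrates; cGAMP share of summed cGAMP plus half ATP and half GTP signals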
# Target sequence (Q8C6L5 whole entry, looked up): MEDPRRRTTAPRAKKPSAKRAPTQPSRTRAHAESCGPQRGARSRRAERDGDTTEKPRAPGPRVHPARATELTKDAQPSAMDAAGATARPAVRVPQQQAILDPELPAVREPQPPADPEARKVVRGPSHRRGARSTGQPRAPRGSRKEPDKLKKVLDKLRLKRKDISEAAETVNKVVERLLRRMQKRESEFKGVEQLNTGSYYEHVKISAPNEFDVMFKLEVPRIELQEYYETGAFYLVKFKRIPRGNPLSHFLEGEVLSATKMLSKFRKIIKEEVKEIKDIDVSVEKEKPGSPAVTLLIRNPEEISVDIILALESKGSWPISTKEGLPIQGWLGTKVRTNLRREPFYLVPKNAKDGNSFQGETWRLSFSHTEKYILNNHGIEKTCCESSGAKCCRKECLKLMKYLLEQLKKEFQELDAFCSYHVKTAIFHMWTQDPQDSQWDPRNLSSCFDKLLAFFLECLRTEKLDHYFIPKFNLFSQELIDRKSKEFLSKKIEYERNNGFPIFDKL
# Active calls of the source: *; ! = not active in a repeat.
SMILES,mcGAS MS inh
O=C(O)c1ccccc1CN1CCCCC1CCn1cccn1 (configuration not stated),-16
O=C1NC(=S)SC1=Cc1ccccc1[N+](=O)[O-],2
CC[n+]1c2ccccc2cc2ccccc21,-1
CN(C)CCN(Cc1ccccc1)C(=O)CN1C(=O)C(Oc2ccccc2)C1c1ccccc1 (configuration not stated),-13
CN1CCC(N(Cc2ccccc2)C(=O)Nc2ccc(NC(=O)C3CC3)cc2)CC1,-10
CCn1cc(C(=O)O)c(=O)c2cc3c(cc21)OCO3,-9
CCc1ccccc1-n1ccc2nc(N3CCCCC3)ncc2c1=O,-18
CCC(=O)c1ccc(Oc2cnn(-c3ccccc3)c(=O)c2Cl)cc1,-20
O=c1oc2ccc(O)cc2s1,1
O=C(c1ccco1)N1CCN(C(=O)c2ccc(Br)o2)CC1,-5
CC(C)c1cc(-c2nn3c(C4COc5ccccc5O4)nnc3s2)n[nH]1 (configuration not stated),70*
CC1CCCCN1c1ccc(S(=O)(=O)N2CCCCC2)cn1 (configuration not stated),-4
Cc1nc(-n2cnnc2)ccc1-c1ccnc2c1ccn2C,1
CCN(CC)c1ccc(NC(=O)c2ccc3nc[nH]c3c2)cc1,7
CNC(=O)c1ccc(NC(=O)N2CCC(c3ccccc3)C2)cc1 (configuration not stated),-2
C=CCSc1nnc(N)s1,-7
CC(C)(C)n1c(NC(=O)c2cccc(N3NC(=O)C4CC=CCC4C3=O)c2)nc2ccccc21 (configuration not stated),-4
O=C1Nc2ccc(Br)cc2C1=O,5
O=S(=O)(CC1CCCO1)Nc1ccc(N2CCCC2)c(Cl)c1 (configuration not stated),-22
COc1ccc(-c2ccc(/C=C3\SC(=S)NC3=O)o2)c([N+](=O)[O-])c1,65*
CCCCn1c(N)cc(=O)[nH]c1=O,-4
COc1ccc(OC)c(CN2CCc3[nH]cnc3C2c2cnn(C)c2C)c1 (configuration not stated),-7
C=CCN(CCN1CCOCC1)Cc1ccc(C#N)cc1,-5
O=C1NC(=O)C2C1Sc1[nH]c(=O)sc1C2c1ccco1 (configuration not stated),89*
N#CCC(=O)Nc1sc2c(c1C(N)=O)CCCC2,91*
SMILES,mcGAS MS inh
CCNC(=O)Cn1c(CO)c[nH]c1=S,-5
Cc1ccccc1CC(C)(C)NC(=O)NCCn1ccnc1,-5
CCN(CC)C(=S)SC(C)C(=O)NC1CC1 (configuration not stated),-4
COC(=O)c1ccc(CN2C(=O)C(C)(C)ON=C2c2ccc(C)cc2)o1,25
CCCc1noc(C(C)N2CCCN(C(=O)c3ccccc3Cl)CC2)n1 (configuration not stated),76*
CC(C)C(NS(=O)(=O)c1ccccc1)C(=O)N1CCN(c2ccccc2Cl)CC1 (configuration not stated),-10
CCN1C(=O)C(=Cc2cc(C)n(CC(F)(F)F)c2C)SC1=S,-11
S=c1[nH]nc2c3cnn(-c4ccccc4)c3ncn12,-3
CCOC(=O)Oc1cc2oc(=O)sc2cc1Br,74*
CCOc1cc(/C=c2\sc3nc4cc(Br)cnc4n3c2=O)ccc1O,-21
CC[n+]1c(-c2ccccc2)c2cc(N)ccc2c2ccc(N)cc21,97*!
Cc1noc(C)c1C(=O)OCC(=O)N1CCC(C(N)=O)CC1,-4
CCn1c(SCc2c(C)noc2C)nc2sc3c(c2c1=O)CCC(C)C3 (configuration not stated),-3
O=c1c(O[C@@H]2O[C@H](CO)[C@H](O)[C@H](O)[C@H]2O)c(-c2ccc(O)c(O)c2)oc2cc(O)cc(O)c12,10
COc1ccc(C2c3sc(=O)[nH]c3SC3C(=O)NC(=O)C32)cc1 (configuration not stated),-2
O=C(O)CN1C(=O)C(=NN2C(=O)CSC2=S)c2ccccc21,92*
CC(Sc1nnc(NC2CC2)s1)C(=O)N1CCNC1=O (configuration not stated),-1
CC(CC#N)Sc1ccccc1NC(=O)C1CC(=O)N(CC2CC2)C1 (configuration not stated),66*
O=C1C=CC2=C3c4cc(O)c(O)cc4CC3(O)COC2=C1O (configuration not stated),97*
CN1CCC=C(c2noc(C3CCCN3C(=O)C3CCCCC3)n2)C1 (configuration not stated),-7
O=c1[nH]c(-c2cnccn2)nc2cc(F)c(F)cc12,3
Cc1ccccc1N=Cc1c(C(F)(F)F)[nH]n(-c2nc3ccccc3s2)c1=O,69*
COc1cccc(-c2ccc3c(c2)N(Cc2ccc4c(c2)OCO4)C(=O)C(C)S3)c1 (configuration not stated),-12
CCn1c(C)cc(O)c(C(c2ccc(SC)cc2)N2CCCCC2)c1=O (configuration not stated),-8
O=S(=O)(Nc1ccc2c(c1)CCC2)c1ccc(S(=O)(=O)N2CCCC2)cc1,-7
SMILES,mcGAS MS inh
O=C1Nc2ccc(Br)cc2C1=c1sc2nc3ccccc3n2c1=O,4
CCOC(=O)C=C1SCC(=O)N1CC(=O)OCC,-8
CN(CCNC(=O)c1ccn(-c2ccccc2Cl)n1)C1CC1,2
CCN(CC(=O)NC)C(=O)c1cc2c(s1)CCCCCC2,-2
Cc1cccc(NCC(=O)N(C)C(C)c2ccc(F)cc2)c1C(N)=O (configuration not stated),-14
Cc1cc(N2C(=O)c3oc4ccc(F)cc4c(=O)c3C2c2cccc([N+](=O)[O-])c2)no1 (configuration not stated),-8
CCN(CC)CCCC(C)NCc1ccccc1OC (configuration not stated),-1
N#Cc1cccc(S(=O)(=O)Nc2c(F)cccc2N2CCCC2)c1,-1
CC(NC(=O)Cn1nnc2c(cnn2-c2ccccc2)c1=O)C1CC1 (configuration not stated),13
Cc1ccc(/C=N\Nc2nncn2N)cc1,-17
O=C(Cc1cccs1)NC1C(=O)N2C(C(=O)O)=C(C[n+]3ccccc3)CSC12 (configuration not stated),21
COCCNc1ncc2c(n1)c(=O)c(C#N)c1[nH]c3ccc(Br)cc3c(=O)n12,25
COc1cccc(-n2c(-c3snnc3-c3ccccc3)n[nH]c2=S)c1,11
O=C(CCc1ncc(-c2ccc(F)cc2)o1)N1CCN(c2ccccc2)CC1,-2
CC1(C(=O)NS(C)(=O)=O)CCN1C(=O)Cc1ccsc1 (configuration not stated),-9
O=C(NCCN1CCCCC1)c1cc(N2CCCN3CCC[C@H]3C2)ccn1,78*
CCn1c(C)cc(O)c(C(c2cccs2)N2CCCCC2)c1=O (configuration not stated),63*
O=C(Nc1nc(-c2ccc(Cl)s2)cs1)c1cccs1,-16
Cc1ccc(C2([N+](=O)[O-])C(=O)c3ccccc3C2=O)cc1,90*
CN(C)c1ncc(CNCc2cccnc2N2CCCCCCC2)s1,2
CC(CNC(=O)NC1CC2CCCC(C1)N2C)CN1CCOCC1 (configuration not stated),-8
O=C(c1ccc(Cl)cc1)c1ccc(OC(=O)N2CCCCC2)cc1,-6
Clc1nc2ccccc2cc1CN1CCCC(n2ccnc2)C1 (configuration not stated),-3
Cc1ccccc1C(=O)O/N=C1/C(=O)c2ccccc2-c2ccccc21,70*
O=C(NC1CCCc2ccccc21)C1CC(Cc2ccc3c(c2)OCO3)=NO1 (configuration not stated),-8
O=C(C1CC1c1ccc(Cl)c(Cl)c1)N1CCCn2ncnc21 (configuration not stated),96*
